# Data taken from paper PMC7862700, “An all-to-all approach to the identification of sequence-specific readers for epigenetic DNA modifications on cytosine”.
# Experiments:
# Experiment in all cases: DAPPL (digital affinity profiling via proximity ligation, sequencing); 10 mM Tris-HCl pH 7.5, 50 mM NaCl, 1 mM DTT, 4% glycerol, room temperature, 30 min; GST-TFs on glutathione beads, 16-mer random dsDNA library, 0.1% formaldehyde crosslink after washing; high values mean tight binding
# FLI1 = biological target: T1, FLI1 (Homo sapiens, UniProt Q01543 1-452); settings: protein: recombinant; tags: N-terminal GST; dsDNA, one strand shown
# T1 sequence: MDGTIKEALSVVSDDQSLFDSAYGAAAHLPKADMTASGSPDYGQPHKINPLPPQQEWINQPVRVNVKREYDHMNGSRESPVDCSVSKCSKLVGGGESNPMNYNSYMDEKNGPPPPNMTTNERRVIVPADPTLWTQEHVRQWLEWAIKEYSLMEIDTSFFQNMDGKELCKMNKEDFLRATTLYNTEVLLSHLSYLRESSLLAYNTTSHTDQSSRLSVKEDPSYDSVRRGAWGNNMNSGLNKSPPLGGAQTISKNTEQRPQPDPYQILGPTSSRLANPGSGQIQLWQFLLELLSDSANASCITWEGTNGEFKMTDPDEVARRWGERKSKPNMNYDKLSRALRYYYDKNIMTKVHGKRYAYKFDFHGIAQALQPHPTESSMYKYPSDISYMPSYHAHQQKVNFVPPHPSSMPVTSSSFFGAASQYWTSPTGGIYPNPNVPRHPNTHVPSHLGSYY
# In short: (§1)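 Pools were built from human transcription factors expressed in yeast as GST fusions, captured on glutathione beads and DNA-barcoded, along with a tag-only sample. Incubation with 200 nmole of a 16-mer random double-stranded DNA library lasted 30 min at room temperature in Tris/NaCl/DTT/glycerol buffer, and was followed by washing, 0.1% formaldehyde crosslinking, proximity ligation, PCR amplification and Illumina NextSeq500 sequencing. Binding signal is the quotient of each hexamer's read frequency for a factor and its frequency for the tag-only sample.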
# ELK1 = biological target: T2, ELK1 (Homo sapiens, UniProt P19419 1-428); settings: protein: recombinant; tags: N-terminal GST; dsDNA, one strand shown
# T2 sequence: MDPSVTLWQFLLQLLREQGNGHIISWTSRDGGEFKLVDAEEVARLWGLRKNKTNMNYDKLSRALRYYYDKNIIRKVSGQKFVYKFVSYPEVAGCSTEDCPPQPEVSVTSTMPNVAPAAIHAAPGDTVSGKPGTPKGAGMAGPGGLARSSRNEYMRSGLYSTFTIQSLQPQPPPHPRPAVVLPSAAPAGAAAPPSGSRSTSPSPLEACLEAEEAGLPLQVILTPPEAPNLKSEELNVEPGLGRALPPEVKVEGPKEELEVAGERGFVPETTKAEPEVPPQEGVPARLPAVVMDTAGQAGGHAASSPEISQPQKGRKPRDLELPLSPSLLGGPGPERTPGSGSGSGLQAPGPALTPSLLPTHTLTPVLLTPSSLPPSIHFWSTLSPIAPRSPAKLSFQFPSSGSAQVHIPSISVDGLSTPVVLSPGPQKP
# In short: as §1
# GABPA = biological target: T3, GABPA (Homo sapiens, UniProt Q06546 1-454); settings: protein: recombinant; tags: N-terminal GST; dsDNA, one strand shown
# T3 sequence: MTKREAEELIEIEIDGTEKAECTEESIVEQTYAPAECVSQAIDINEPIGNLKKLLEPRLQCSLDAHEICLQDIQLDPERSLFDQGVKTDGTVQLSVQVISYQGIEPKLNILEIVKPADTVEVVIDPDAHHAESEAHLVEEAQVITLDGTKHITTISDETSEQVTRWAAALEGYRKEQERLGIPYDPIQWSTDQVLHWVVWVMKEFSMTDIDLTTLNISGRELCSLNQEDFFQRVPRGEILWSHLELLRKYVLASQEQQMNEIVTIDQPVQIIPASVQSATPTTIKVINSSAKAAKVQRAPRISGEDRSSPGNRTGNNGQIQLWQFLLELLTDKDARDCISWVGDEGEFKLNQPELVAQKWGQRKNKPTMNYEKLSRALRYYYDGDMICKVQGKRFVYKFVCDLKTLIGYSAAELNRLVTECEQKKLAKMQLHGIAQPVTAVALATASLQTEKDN
# In short: as §1
# ERG = biological target: T4, ERG (Homo sapiens, UniProt P11308 1-479); settings: protein: recombinant; tags: N-terminal GST; dsDNA, one strand shown
# T4 sequence: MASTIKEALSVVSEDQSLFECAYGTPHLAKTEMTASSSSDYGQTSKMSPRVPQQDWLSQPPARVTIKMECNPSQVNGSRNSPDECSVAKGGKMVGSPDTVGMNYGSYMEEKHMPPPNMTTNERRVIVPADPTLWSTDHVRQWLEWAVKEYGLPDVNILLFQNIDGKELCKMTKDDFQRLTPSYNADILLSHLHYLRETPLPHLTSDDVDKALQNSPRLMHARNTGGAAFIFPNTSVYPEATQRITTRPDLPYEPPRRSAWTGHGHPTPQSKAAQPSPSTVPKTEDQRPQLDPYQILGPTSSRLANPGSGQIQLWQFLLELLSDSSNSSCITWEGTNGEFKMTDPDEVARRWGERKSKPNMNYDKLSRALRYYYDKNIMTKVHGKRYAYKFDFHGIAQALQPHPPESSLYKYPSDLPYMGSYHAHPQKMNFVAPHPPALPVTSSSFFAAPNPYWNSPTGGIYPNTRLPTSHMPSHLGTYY
# In short: as §1
# ELF1 = ELF1 (Homo sapiens, UniProt P32519 1-619); settings: protein: recombinant; tags: N-terminal GST; dsDNA, one strand shown
# Chain of ELF1 (P32519 whole entry): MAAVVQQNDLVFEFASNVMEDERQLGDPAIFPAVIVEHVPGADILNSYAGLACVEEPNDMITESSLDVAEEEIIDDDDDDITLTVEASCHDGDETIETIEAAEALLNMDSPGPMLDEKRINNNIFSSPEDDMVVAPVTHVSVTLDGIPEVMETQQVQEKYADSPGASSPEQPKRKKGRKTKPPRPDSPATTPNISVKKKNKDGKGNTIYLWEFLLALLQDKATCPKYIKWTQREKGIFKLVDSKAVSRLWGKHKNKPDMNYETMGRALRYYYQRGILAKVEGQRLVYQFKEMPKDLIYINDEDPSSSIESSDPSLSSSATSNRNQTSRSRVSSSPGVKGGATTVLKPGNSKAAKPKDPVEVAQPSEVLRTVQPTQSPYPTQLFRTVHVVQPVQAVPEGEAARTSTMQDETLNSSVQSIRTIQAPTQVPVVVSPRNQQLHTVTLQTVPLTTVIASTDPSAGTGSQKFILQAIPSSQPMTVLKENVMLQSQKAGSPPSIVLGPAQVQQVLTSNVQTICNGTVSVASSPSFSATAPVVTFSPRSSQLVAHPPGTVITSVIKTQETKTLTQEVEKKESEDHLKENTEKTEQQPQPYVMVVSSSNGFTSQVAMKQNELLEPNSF
# In short: as §1
# EHF = biological target: T5, EHF (Homo sapiens, UniProt Q9NZC4 1-300); settings: protein: recombinant; tags: N-terminal GST; dsDNA, one strand shown
# T5 sequence: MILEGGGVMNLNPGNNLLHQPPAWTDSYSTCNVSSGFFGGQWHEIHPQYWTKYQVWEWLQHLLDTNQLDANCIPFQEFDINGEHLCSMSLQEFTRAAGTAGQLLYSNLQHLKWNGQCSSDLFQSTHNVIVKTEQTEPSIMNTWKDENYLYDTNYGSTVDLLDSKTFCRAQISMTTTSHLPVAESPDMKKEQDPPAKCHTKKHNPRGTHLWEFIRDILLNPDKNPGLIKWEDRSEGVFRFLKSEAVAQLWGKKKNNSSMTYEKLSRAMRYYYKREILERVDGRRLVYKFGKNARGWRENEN
# In short: as §1
# SPI1 = SPI1 (Homo sapiens, UniProt P17947 1-270); settings: protein: recombinant; tags: N-terminal GST; dsDNA, one strand shown
# In short: as §1
# SPIB = SPIB (Homo sapiens, UniProt Q01892 1-262); settings: protein: recombinant; tags: N-terminal GST; dsDNA, one strand shown
# Chain of SPIB (Q01892 whole entry): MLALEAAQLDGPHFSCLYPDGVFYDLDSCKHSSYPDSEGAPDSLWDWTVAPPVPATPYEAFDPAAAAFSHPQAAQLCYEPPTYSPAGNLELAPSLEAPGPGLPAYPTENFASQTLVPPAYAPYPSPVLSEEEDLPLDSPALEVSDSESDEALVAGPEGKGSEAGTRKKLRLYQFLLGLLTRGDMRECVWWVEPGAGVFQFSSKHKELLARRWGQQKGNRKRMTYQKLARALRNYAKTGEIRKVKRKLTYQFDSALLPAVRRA
# In short: as §1
# ELK3 = biological target: T6, ELK3 (Homo sapiens, UniProt P41970 1-407); settings: protein: recombinant; tags: N-terminal GST; dsDNA, one strand shown
# T6 sequence: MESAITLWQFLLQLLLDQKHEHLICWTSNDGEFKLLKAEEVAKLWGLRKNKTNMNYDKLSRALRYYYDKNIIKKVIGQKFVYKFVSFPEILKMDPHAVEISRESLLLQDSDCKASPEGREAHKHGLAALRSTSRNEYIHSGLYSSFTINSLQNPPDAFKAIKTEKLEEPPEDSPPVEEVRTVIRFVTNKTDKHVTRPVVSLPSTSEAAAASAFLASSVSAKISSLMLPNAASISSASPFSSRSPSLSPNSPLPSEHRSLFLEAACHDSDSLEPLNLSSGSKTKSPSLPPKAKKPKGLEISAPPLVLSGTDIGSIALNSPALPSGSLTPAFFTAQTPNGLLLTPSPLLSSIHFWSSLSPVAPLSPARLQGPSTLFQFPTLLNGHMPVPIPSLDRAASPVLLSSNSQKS
# In short: as §1
# FEV = biological target: T7, FEV (Homo sapiens, UniProt Q99581 1-238); settings: protein: recombinant; tags: N-terminal GST; dsDNA, one strand shown
# T7 sequence: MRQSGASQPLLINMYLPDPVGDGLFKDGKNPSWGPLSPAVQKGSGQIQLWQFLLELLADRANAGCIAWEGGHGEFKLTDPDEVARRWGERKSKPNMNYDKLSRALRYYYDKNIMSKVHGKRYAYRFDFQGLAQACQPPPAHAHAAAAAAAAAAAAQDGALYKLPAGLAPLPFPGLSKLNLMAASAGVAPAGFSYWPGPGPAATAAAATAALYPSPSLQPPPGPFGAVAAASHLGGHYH
# In short: as §1
# ETV5 = ETV5 (Homo sapiens, UniProt P41161 1-510); settings: protein: recombinant; tags: N-terminal GST; dsDNA, one strand shown
# Chain of ETV5 (P41161 whole entry): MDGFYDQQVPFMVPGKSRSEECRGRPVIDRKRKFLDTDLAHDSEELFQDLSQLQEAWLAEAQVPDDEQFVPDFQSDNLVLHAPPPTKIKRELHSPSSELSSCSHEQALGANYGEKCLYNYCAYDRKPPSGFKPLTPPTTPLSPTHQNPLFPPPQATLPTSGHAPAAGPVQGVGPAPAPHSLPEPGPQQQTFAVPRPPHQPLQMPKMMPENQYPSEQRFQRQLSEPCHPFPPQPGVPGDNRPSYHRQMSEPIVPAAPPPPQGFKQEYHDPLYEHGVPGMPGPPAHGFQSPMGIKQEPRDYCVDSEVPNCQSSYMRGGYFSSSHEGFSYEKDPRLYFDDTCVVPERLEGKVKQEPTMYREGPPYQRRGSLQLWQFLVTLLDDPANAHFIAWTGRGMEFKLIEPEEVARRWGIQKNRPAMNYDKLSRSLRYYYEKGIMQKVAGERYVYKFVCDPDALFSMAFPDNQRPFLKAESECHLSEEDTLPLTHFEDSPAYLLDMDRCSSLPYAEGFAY
# In short: as §1
# HSF1 = HSF1 (Homo sapiens, UniProt Q00613 1-529); settings: protein: recombinant; tags: N-terminal GST; chain copies: 3; dsDNA, one strand shown
# Chain of HSF1 (Q00613 whole entry): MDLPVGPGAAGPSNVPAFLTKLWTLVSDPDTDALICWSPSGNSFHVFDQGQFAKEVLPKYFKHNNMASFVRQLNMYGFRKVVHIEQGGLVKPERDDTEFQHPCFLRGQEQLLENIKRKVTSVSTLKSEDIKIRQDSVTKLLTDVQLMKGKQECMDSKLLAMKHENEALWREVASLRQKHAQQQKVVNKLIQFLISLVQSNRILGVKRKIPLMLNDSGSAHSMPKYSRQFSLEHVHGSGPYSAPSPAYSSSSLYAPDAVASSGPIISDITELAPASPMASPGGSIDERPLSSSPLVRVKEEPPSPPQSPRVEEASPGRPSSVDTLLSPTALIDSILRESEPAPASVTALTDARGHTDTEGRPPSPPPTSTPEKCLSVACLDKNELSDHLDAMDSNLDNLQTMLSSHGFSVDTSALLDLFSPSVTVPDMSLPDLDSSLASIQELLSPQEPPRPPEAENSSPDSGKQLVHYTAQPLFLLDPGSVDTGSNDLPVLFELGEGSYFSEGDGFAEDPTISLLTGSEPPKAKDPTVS
# In short: as §1
# SPIC = biological target: T8, SPIC (Homo sapiens, UniProt Q8N5J4 1-248); settings: protein: recombinant; tags: N-terminal GST; dsDNA, one strand shown
# T8 sequence: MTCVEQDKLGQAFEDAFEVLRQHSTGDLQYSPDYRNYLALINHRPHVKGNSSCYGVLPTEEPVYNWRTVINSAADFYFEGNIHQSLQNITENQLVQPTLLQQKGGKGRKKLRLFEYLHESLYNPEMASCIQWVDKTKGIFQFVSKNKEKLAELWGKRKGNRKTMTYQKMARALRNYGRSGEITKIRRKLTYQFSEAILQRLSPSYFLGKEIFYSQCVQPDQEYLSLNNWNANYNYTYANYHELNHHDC
# In short: as §1
# ELF4 = ELF4 (Homo sapiens, UniProt Q99607 1-663); settings: protein: recombinant; tags: N-terminal GST; dsDNA, one strand shown
# Chain of ELF4 (Q99607 whole entry): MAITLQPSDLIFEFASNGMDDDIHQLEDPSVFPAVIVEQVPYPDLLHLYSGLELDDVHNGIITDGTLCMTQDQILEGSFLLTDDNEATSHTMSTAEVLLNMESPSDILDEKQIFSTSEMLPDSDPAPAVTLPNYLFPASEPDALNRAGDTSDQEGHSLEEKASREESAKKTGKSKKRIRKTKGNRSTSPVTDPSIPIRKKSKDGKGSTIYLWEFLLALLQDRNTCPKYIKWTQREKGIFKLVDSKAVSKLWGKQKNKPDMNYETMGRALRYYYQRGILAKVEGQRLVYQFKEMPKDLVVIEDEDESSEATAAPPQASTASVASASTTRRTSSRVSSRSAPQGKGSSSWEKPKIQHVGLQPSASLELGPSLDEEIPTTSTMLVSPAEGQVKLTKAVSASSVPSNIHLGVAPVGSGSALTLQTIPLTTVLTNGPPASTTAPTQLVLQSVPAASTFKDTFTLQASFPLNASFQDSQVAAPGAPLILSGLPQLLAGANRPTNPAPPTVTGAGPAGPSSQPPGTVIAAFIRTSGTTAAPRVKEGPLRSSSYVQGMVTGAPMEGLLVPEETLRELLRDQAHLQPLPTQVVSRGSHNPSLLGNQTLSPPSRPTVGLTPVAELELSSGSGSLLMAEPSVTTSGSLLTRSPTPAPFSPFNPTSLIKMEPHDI
# In short: as §1
# ELK4 = biological target: T9, ELK4 (Homo sapiens, UniProt P28324-2 1-405); settings: protein: recombinant; tags: N-terminal GST; dsDNA, one strand shown
# T9 sequence: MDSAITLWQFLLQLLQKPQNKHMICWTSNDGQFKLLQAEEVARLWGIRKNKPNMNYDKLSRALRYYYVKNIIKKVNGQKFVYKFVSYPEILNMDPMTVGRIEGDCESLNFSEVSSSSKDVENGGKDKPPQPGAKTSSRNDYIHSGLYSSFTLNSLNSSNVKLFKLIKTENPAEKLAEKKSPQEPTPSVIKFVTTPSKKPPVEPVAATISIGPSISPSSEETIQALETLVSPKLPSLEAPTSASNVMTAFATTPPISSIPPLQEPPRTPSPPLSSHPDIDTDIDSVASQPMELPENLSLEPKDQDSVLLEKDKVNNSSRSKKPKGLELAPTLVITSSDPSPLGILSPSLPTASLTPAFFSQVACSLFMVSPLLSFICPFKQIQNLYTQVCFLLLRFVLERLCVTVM
# In short: as §1
# ETV2 = biological target: T10, ETV2 (Homo sapiens, UniProt O00321 1-342); settings: protein: recombinant; tags: N-terminal GST; dsDNA, one strand shown
# T10 sequence: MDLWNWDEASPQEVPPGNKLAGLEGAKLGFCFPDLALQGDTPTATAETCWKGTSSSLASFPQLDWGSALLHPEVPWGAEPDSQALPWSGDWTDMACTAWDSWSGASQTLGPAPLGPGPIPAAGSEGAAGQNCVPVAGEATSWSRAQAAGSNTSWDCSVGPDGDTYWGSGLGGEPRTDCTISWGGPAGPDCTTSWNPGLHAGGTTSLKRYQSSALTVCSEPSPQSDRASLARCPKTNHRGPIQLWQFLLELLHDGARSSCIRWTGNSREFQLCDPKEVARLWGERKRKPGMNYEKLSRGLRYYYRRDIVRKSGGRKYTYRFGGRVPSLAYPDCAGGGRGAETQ
# In short: as §1
# ELF3 = biological target: T11, ELF3 (Homo sapiens, UniProt P78545 1-371); settings: protein: recombinant; tags: N-terminal GST; dsDNA, one strand shown
# T11 sequence: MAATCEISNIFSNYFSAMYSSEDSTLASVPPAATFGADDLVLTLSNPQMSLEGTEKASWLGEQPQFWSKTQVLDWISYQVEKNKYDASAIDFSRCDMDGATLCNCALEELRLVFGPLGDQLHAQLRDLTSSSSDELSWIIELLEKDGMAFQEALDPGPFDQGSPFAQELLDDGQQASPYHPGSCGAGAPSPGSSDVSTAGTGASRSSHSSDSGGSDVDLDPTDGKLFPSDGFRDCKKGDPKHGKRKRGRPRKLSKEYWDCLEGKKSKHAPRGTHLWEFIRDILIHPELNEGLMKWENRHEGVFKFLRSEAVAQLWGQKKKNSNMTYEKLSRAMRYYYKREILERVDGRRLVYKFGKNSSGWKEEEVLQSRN
# In short: as §1
# CRX = CRX (Homo sapiens, UniProt O43186 1-299); settings: protein: recombinant; tags: N-terminal GST; dsDNA, one strand shown
# Chain of CRX (O43186 whole entry): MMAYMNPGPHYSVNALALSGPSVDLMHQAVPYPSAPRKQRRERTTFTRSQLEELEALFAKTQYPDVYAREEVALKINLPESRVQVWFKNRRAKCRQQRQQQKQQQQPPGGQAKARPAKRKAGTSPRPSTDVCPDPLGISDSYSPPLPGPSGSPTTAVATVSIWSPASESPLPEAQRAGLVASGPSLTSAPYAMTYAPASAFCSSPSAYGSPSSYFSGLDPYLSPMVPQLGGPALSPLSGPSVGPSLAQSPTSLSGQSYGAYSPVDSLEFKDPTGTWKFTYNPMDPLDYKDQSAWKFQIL
# In short: as §1
# ETV1 = ETV1 (Homo sapiens, UniProt P50549 1-477); settings: protein: recombinant; tags: N-terminal GST; dsDNA, one strand shown
# Chain of ETV1 (P50549 whole entry): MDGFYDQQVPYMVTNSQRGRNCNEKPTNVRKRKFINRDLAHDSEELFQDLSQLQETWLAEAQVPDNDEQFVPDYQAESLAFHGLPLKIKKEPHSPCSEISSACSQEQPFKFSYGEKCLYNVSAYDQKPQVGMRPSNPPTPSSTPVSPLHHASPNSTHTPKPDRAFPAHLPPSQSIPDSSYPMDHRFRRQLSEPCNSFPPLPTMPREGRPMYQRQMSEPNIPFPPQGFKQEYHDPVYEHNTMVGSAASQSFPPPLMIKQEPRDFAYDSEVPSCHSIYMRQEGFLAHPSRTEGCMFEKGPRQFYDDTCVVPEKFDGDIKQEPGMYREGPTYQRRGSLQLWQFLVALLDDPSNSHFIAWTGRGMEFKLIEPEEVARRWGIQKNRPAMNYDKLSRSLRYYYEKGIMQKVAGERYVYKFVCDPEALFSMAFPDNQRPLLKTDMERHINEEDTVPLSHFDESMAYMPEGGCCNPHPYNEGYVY
# In short: as §1
sequence,measurement,setting,value
AAGTAG,binding signal,FLI1,"1.12 fold enrichment (6-mer frequency, TF over GST control)"
same,binding signal,ELK1,"1.21 fold enrichment (6-mer frequency, TF over GST control)"
same,binding signal,GABPA,"1.2 fold enrichment (6-mer frequency, TF over GST control)"
same,binding signal,ERG,"1.24 fold enrichment (6-mer frequency, TF over GST control)"
same,binding signal,ELF1,"1.15 fold enrichment (6-mer frequency, TF over GST control)"
same,binding signal,EHF,"1.23 fold enrichment (6-mer frequency, TF over GST control)"
same,binding signal,SPI1,"1.35 fold enrichment (6-mer frequency, TF over GST control)"
same,binding signal,SPIB,"1.13 fold enrichment (6-mer frequency, TF over GST control)"
same,binding signal,ELK3,"1.26 fold enrichment (6-mer frequency, TF over GST control)"
same,binding signal,FEV,"1.21 fold enrichment (6-mer frequency, TF over GST control)"
same,binding signal,ETV5,"1.25 fold enrichment (6-mer frequency, TF over GST control)"
same,binding signal,HSF1,"1.11 fold enrichment (6-mer frequency, TF over GST control)"
same,binding signal,SPIC,"1.3 fold enrichment (6-mer frequency, TF over GST control)"
same,binding signal,ELF4,"1.18 fold enrichment (6-mer frequency, TF over GST control)"
same,binding signal,ELK4,"1.06 fold enrichment (6-mer frequency, TF over GST control)"
same,binding signal,ETV2,"1.18 fold enrichment (6-mer frequency, TF over GST control)"
same,binding signal,ELF3,"1.31 fold enrichment (6-mer frequency, TF over GST control)"
same,binding signal,CRX,"1.2 fold enrichment (6-mer frequency, TF over GST control)"
same,binding signal,ETV1,"1.28 fold enrichment (6-mer frequency, TF over GST control)"
